Holding throughout (experiment): qHTS profiling for inhibitors of Plasmodium falciparum proliferation (AID 504749); also: nearly all actives have a fitted effect of over 60% in size
What all share (settings): P. falciparum in erythrocytes, SYBR Green DNA, 72 h; series mostly up to 12.8 µM
Background: Quantitative high-throughput screening tests each substance at several concentrations.

One assay relates to 3D7. The method, boiled down: (§1)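 Three-day growth assay of blood-stage parasites in erythrocytes (0.3% parasitemia, 2.5% hematocrit) at 37 C, 5% CO2, quantified by SYBR Green DNA staining after overnight detergent lysis.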
The next assay deals with AA1029. The method, boiled down:
as §1

The subject of a further assay is AS120. The method, boiled down:
as §1

In a further assay the test system is CP191. Summed up: as §1
The subject of another assay is CP192. The method, boiled down: as §1
In another assay the test system is CP194. Summed up:
as §1

The next assay relates to CP217. The method, boiled down:
as §1

The test system of another assay is CP237. Summed up: as §1
The subject of the next assay is CP252. The method, boiled down:
as §1

A further assay has as its system CP256. The method, boiled down:
as §1

For another assay, the system named is CP265. Summed up:
as §1

For the next assay, the system named is CP286. The method, boiled down:
as §1

The next assay concerns CP291. Summed up: as §1
The test system of the next assay is DIV30. The method, boiled down:
as §1

The next assay deals with ECU. Summed up: as §1
A further assay has as its system N140. The method, boiled down:
as §1

The subject of another assay is PAD. Summed up:
as §1

A further assay deals with PC26. The method, boiled down: as §1
For the next assay, the system named is SC27B. The method, boiled down:
as §1

For a further assay, the system named is TAB109. The method, boiled down: as §1

Records with an inconclusive call do not appear. The source made the active and inactive calls. Calls follow the shape of the dose curve; as a rule, active = well fitted inhibition curve with a large enough effect; inconclusive = small, poorly fitted or top-dose-only effect; inactive = flat fitted curve, though single readings scatter.
Potency is read from the fitted curve at half-maximal effect.

For `CN1CC(=O)N=C1N`, the Potency result in the assay on 3D7, in the assay with AA1029, with AS120, in the assay on CP191, in the assay with CP192 and with CP194 was “inactive” in each case. Besides, the Potency entry in the assay with CP217, in the assay on CP237, in the assay on CP252, in the assay with CP256, in the assay on CP265 and with CP286 was “inactive” each time. Besides, the Potency entry in the assay with CP291, in the assay on DIV30, with ECU, in the assay on N140, in the assay on PAD and with PC26 was “inactive” throughout. For the same molecule, the Potency entry in the assay on SC27B and in the assay on TAB109 was “inactive” each time.

For `C[C@]12C=CC(=O)C=C1CCC1C2C(O)C[C@]2(C)C1CC[C@]2(O)C(=O)CO` (stereo partly drawn), the Potency result with 3D7, in the assay with AA1029, in the assay with AS120, in the assay with CP191, with CP192 and in the assay on CP194 was “inactive” throughout. Further, the Potency entry with CP217, with CP237, in the assay with CP252, in the assay on CP256, in the assay with CP265 and with CP286 was “inactive” each time. The Potency entry in the assay on CP291, in the assay with DIV30, with ECU, in the assay with N140, in the assay with PAD and with PC26 was “inactive” each time. The Potency entry in the assay with SC27B and in the assay on TAB109 was “inactive” throughout.

As to `CN(C)CCc1c[nH]c2ccc(CC3COC(=O)N3)cc12` (stereo not drawn), the Potency entry with 3D7, in the assay on AA1029, in the assay on AS120, in the assay on CP191, in the assay with CP192 and in the assay with CP194 was “inactive” throughout. The Potency result in the assay with CP217, in the assay with CP237, with CP252, in the assay on CP256, in the assay with CP265 and in the assay on CP286 was “inactive” each time. The Potency result with CP291, with DIV30, in the assay on ECU, in the assay with N140, in the assay with PAD and in the assay on PC26 was “inactive” in each case. For the same molecule, the Potency entry in the assay on SC27B and with TAB109 was “inactive” each time.

On to `COC1C=CO[C@@]2(C)Oc3c(C)c(O)c4c(O)c(c(C=NN5CCN(C)CC5)c(O)c4c3C2=O)NC(=O)/C(C)=C\C=CC(C)C(O)[C@@H](C)C(O)C(C)[C@H](OC(C)=O)C1C` (stereo partly drawn), for which the Potency is 2000 nM (active) in the assay on 3D7; 2000 nM (active) in the assay with AA1029; 282 nM (active) in the assay on AS120; 2820 nM (active) with CP191; 4260 nM (active) with CP192; 4780 nM (active) in the assay with CP194. Moreover, the Potency in the assay with CP217 was 5010 nM (active); in the assay with CP237 it was 355 nM (active); with CP252, 3160 nM (active); with CP256 it was 3550 nM (active); in the assay with CP265, 5010 nM (active); with CP286, 2510 nM (active). For the same molecule, the Potency with CP291 was 4260 nM (active); in the assay on DIV30, 536 nM (active); in the assay on ECU, 282 nM (active); in the assay on N140 it was 199 nM (active); in the assay on PAD, 282 nM (active); with PC26 it was 1070 nM (active). The figures for the Potency in the assay with SC27B and in the assay with TAB109 were 282 nM (active) and 2000 nM (active), respectively.

Take `CC[C@@]12CCCN3CCc4c(n(c5ccccc45)[C@](O)(C(=O)OC)C1)C32` (stereo partly drawn): the Potency result in the assay on 3D7, in the assay on AA1029, in the assay on AS120, with CP191, with CP192 and in the assay on CP194 was “inactive” each time. Moreover, the Potency entry in the assay on CP217, with CP237, with CP252, with CP256, with CP265 and with CP286 was “inactive” each time. The Potency result with CP291, in the assay on DIV30, in the assay on ECU, in the assay with N140, in the assay with PAD and in the assay with PC26 was “inactive” each time. The Potency entry in the assay on SC27B and in the assay with TAB109 was “inactive” each time.

Turning to `CC1(C)SC2C(N3C(=O)C(c4ccccc4)NC3(C)C)C(=O)N2C1C(=O)O` (stereo not drawn), the Potency result with 3D7, with AA1029, with AS120, in the assay on CP191, in the assay on CP192 and in the assay on CP194 was “inactive” throughout. Also, the Potency result in the assay on CP217, in the assay with CP237, with CP252, with CP256, in the assay on CP265 and with CP286 was “inactive” in each case. For the same molecule, the Potency entry with CP291, with DIV30, in the assay on ECU, in the assay on N140, with PAD and with PC26 was “inactive” each time. The Potency entry in the assay on SC27B and in the assay with TAB109 was “inactive” each time.

On to `CNC1C(OC2C(O[C@@H]3C(O)C(O)[C@@H](N=C(N)N)C(O)C3N=C(N)N)OC(C)[C@@]2(O)CO)OC(CO)C(O)C1O` (stereo partly drawn), for which the Potency result in the assay on 3D7, in the assay with AA1029, in the assay with AS120, in the assay with CP191, in the assay with CP192 and in the assay on CP194 was “inactive” throughout. Further, the Potency entry in the assay on CP217, in the assay on CP237, with CP252, with CP256, in the assay with CP265 and in the assay with CP286 was “inactive” in each case. The Potency result in the assay with CP291, with DIV30, in the assay with ECU, in the assay on N140, with PC26 and in the assay on SC27B was “inactive” each time. Further, in the assay on TAB109, the Potency entry was “inactive”.

Regarding `CC1(C)OC2CC(=O)OC[C@@]23C1CC(=O)[C@]1(C)C3CC[C@@]2(C)C(c3ccoc3)OC(=O)C3O[C@@]321` (stereo partly drawn), the Potency result in the assay with 3D7, with AA1029, in the assay on AS120, with CP191, in the assay on CP192 and in the assay with CP194 was “inactive” throughout. The Potency entry in the assay on CP217, in the assay on CP237, in the assay with CP252, in the assay with CP256, in the assay on CP265 and in the assay with CP286 was “inactive” in each case. Also, the Potency result in the assay with CP291, in the assay on DIV30, with ECU, in the assay on N140, in the assay on PAD and in the assay on PC26 was “inactive” in each case. Also, the Potency result in the assay on SC27B and in the assay on TAB109 was “inactive” throughout.

As to `CC(=O)N[C@@H]1C(O)OC(CO)C(O)C1O` (stereo partly drawn), the Potency result with 3D7, with AA1029, in the assay on AS120, in the assay on CP191, with CP192 and in the assay on CP194 was “inactive” each time. Moreover, the Potency entry in the assay with CP217, in the assay on CP237, with CP252, with CP256, with CP265 and with CP286 was “inactive” throughout. The Potency entry in the assay on CP291, in the assay with DIV30, in the assay on ECU, in the assay with N140, with PAD and in the assay with PC26 was “inactive” throughout. Further, the Potency result with SC27B and with TAB109 was “inactive” each time.

For `CN(C)CCCOC1C(C(O)CO)OC2OC(C)(C)O[C@@H]21` (stereo partly drawn), the Potency result in the assay on 3D7, in the assay with AA1029, in the assay on AS120, in the assay with CP191, with CP192 and in the assay on CP194 was “inactive” in each case. Besides, the Potency entry in the assay on CP217, in the assay on CP237, with CP252, in the assay on CP256, in the assay on CP265 and in the assay with CP286 was “inactive” throughout. The Potency result in the assay on CP291, with DIV30, in the assay with ECU, with N140, with PAD and in the assay with PC26 was “inactive” each time. Also, the Potency result in the assay with SC27B and in the assay with TAB109 was “inactive” each time.

Consider `CC1C2CCC3C4CC=C5CC(N(C)C)CC[C@@]5(C)C4CC[C@@]32CN1C` (stereo partly drawn), for which the Potency result with 3D7, in the assay with AA1029, in the assay on AS120, in the assay with CP191, in the assay with CP192 and with CP194 was “inactive” each time. For the same molecule, the Potency result in the assay with CP217, in the assay on CP237, with CP252, in the assay on CP256, with CP265 and in the assay with CP286 was “inactive” in each case. The Potency entry in the assay on CP291, in the assay with DIV30, in the assay with ECU, in the assay on N140, in the assay on PAD and with PC26 was “inactive” throughout. In addition, the Potency result with SC27B was “inactive”.
